From PubChem BioAssay (NCATS)
Activity calls are given as the source filed them. The call rests on the fitted dose curve; in most records, active means well fitted inhibition curve with a large enough effect; inconclusive means small, poorly fitted or top-dose-only effect; inactive means flat fitted curve, though single readings scatter.

These compounds were tested against Flap endonuclease 1 (Homo sapiens) (UniProt P39748) (assay: qHTS Validation Assay for the Inhibitors of Human Flap endonuclease 1 (FEN1) (AID 488816)). Details: FEN1 nuclease activity, fluorogenic DNA substrate; series mostly up to 57.1 µM; activity, negative = inhibition: at the top concentration.
Sequence of Flap endonuclease 1 (Homo sapiens) (P39748 whole entry, looked up, the tested form may be a part): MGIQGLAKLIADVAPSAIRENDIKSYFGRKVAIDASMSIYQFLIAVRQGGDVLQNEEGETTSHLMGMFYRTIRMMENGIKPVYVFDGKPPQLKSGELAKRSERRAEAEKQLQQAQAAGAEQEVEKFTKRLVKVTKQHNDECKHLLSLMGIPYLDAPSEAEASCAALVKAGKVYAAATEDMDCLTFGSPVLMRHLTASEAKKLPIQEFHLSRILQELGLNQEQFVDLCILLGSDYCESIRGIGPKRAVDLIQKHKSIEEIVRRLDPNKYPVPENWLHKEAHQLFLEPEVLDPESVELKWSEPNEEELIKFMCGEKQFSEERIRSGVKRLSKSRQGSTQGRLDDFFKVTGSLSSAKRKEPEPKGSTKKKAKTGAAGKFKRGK
Excerpt: The major human flap endonuclease FEN1 is an efficient structure-specific enzyme that recognizes and cleaves a 5'-unannealed DNA flap. It belongs to the RAD2 family nucleases, which are involved in DNA metabolism and are highly conserved in prokaryotes and eukaryotes. FEN1 is a key enzyme in DNA replication, repair and maintenance of genomic stability. 5'-flap removal by FEN1 is critical for Okazaki fragment processing during lagging strand DNA synthesis, long-patch base excision repair (LP BER), and regulating or facilitating recombination events. […] Deletion of the yeast FEN1 gene, i.e. rad27, results in an increased frequency of short DNA (3-32 bp) repeats, micro- and mini-satellite formation, trinucleotide repeat expansion, spontaneous recombination events, and a severe growth defect in association with cell cycle arrest in late S/G2 phase. […] Cells from fen1-/- blastocysts show increased apoptotic cell death after ionizing radiation treatment, and chicken cells lacking the fen1 gene are hypersensitive to DNA alkylating agents, e.g. methylmethane sulfonate (MMS) and N-methyl-N'-nitro-N-nitrosoguanidine (MNNG), as well as hydrogen peroxide.
FEN1 is found to be increased in many human cancers, including lung, brain cancer, gastric cancer, prostate cancer, pancreatic cancer and breast cancer. […] In particular, elevation of FEN1 in hormone refractory human prostate cancer cells correlates with resistant to various anticancer agents including ionizing radiation, doxorubicin, paclitaxel and vinblastine.
Three uL of reagents (buffer in column 3 and 4 as negative control and 10 nM FEN1 in columns 1, 2, and 5-48) were dispensed into 1,536-well black solid-bottomed plate. Compounds (23 nL) were transferred via Kalypsys pin tool equipped with 1536-pin array (10 nL slotted pins, V&P Scientific, San Diego, CA). The plates were then incubated for 15 min at room temperature, and 1 uL substrate (50 nM final concentration) were added to start the reaction read twice at 0 min read and 15 min on ViewLux reader. Throughout the screen, reagent bottle and all liquid lines were chilled and made light-tight to minimize reagent degradation. All screening operations were performed on a fully integrated robotic system (Kalypsys, San Diego, CA) containing one RX-130 and two RX-90 anthropomorphic robotic arms (Staubli, Duncan, SC). Library plates were screened starting from the lowest and proceeding to the highest concentration, and a "double-dipping" step of the highest concentration was required to access higher concentrations of compounds. Vehicle-only plates, with DMSO being pin-transferred to the entire column 5-48 compound area, were inserted uniformly at the beginning and the end of each library in order to monitor for and record any shifts in the background, which can be affected by reagent dispensers or loss in enzyme activity overtime. Screening data was corrected, normalized, and concentration-effect relationships were derived by using publicly-available curve fitting algorithms developed in-house (http://ncgc.nih.gov/pub/openhts). A four parameter Hill equation was fitted to the concentration-response data by minimizing the residual error between the modeled and observed responses.
On the % scale 0 is the no-effect control and ±100 the full control effect; potency means the concentration at half of the fitted maximal effect.

Row | Structure (SMILES) | activity, negative = inhibition | Potency
1 | CCCCCCC(=O)OC1CC(C)(C)NC(C)(C)C1 | 0.395% (inactive) | 
2 | OCC1NCC(O)C(O)C1O (stereo not given) | -0.0129% (inactive) | 
3 | CCCCCCN(CCCCCC)C(=O)Cc1c(-c2ccc(F)cc2)[nH]c2ccccc12 | -20.2% (inactive) | 
4 | CCCc1c(-c2ccc(O)cc2)nn(-c2ccc(O)cc2)c1-c1ccc(O)cc1 | -22.1% (inactive) | 
5 | CC(C)Cn1c(=O)n(C)c(=O)c2[nH]cnc21 | -0.455% (inactive) | 
6 | O=C1Cc2c([nH]c3ccc(Br)cc23)-c2ccccc2N1 | -23.7% (inactive) | 
7 | NCCCCN=C(N)N | -8.68% (inactive) | 
8 | O=C(O)CCC/C=C\C[C@@H]1[C@@H](/C=C/[C@H](O)C2Cc3ccccc3C2)[C@@H](F)C[C@@H]1O | -6.16% (inactive) | 
9 | CCOC(=O)C12CC1/C(=N/O)c1ccccc1O2 (stereo not given) | -9.66% (inactive) | 
10 | CC1CCN(CC[C@H]2CCCN2S(=O)(=O)c2cccc(O)c2)CC1 | -6.51% (inactive) | 
11 | N=C(N)c1ccc(OCCCCCOc2ccc(C(=N)N)cc2)cc1 (tested in a mixture with another compound) | -10.3% (inactive) | 
12 | COc1cc(/C=C(\C#N)C(=O)c2ccc(O)c(O)c2)cc(I)c1O |  | 0.844 µM (active)
13 | COc1ccc(CCN(C)CCc2ccc(OC)c(OC)c2)cc1OC | -3.44% (inactive) | 
14 | N=C(N)c1ccc(N)cc1 | -7.46% (inactive) | 
15 | O=C(OCCN1CCOCC1)C1(c2ccccc2)CCCCC1 | -6.37% (inactive) | 
16 | NC(N)=NC(N)=Nc1ccccc1 | -12.4% (inactive) | 
17 | Nc1ncnc2c1nc(Br)n2C1OC2COP(=O)(O)O[C@@H]2C1O (stereo not given in full) | 1.3% (inactive) | 
18 | CCCC[C@@]1(C2CCCC2)Cc2cc(OCC(=O)O)c(Cl)c(Cl)c2C1=O | -8.12% (inactive) | 
19 | COCc1nc2c([nH]1)c(=O)n(C)c(=O)n2CC(C)C | -1.45% (inactive) | 
20 | CCCCCCCCCCCCCCC[C@H](O)[C@H](N)CO | -3.1% (inactive) | 

Row | Structure (SMILES) | activity, negative = inhibition | Potency
21 | COc1cccc(OC)c1OCCNCC1CSc2ccccc2O1 (stereo not given) | -3.76% (inactive) | 
22 | CSC(N)=NCCC[C@H](N)C(=O)O | -5.95% (inactive) | 
23 | NC(=O)CNCCC(c1ccccc1)c1ccccc1 | -8.49% (inactive) | 
24 | CCN(CC)CCOC(=O)c1cc(Cl)c(N)cc1OC | -5.52% (inactive) | 
25 | CN1C2CCC1CC(OC(c1ccccc1)c1ccccc1)C2 (stereo not given) | -2.23% (inactive) | 
26 | OC1(c2ccc(Cl)cc2)CCN(Cc2c[nH]c3ccccc23)CC1 | -3.16% (inactive) | 
27 | C=C1C(=O)O[C@@H]2[C@H]3O[C@]3(C)CCC=C(C)CC[C@@H]12 | -3.13% (inactive) | 
28 | COc1ccccc1N1CCN(CCCCN2C(=O)c3ccccc3C2=O)CC1 | -5.2% (inactive) | 
29 | NC/C=C\C(=O)O | -10.3% (inactive) | 
30 | O=C(O)Cc1c[nH]c2ccc(O)cc12 | -4.87% (inactive) | 
31 | O=C(O)C1CN(CCCP(=O)(O)O)CCN1 (stereo not given) | 0.184% (inactive) | 
32 | Cn1c(=O)c2[nH]c(-c3ccc(S(=O)(=O)O)cc3)nc2n(C)c1=O | -1.18% (inactive) | 
33 | COc1cc(/C=C(\C#N)C(=O)Nc2nnc(C(F)(F)F)s2)ccc1OCc1ccc(C(F)(F)F)cc1C(F)(F)F | -28.1% (inactive) | 
34 | COC(=O)C(N)Cc1ccc(Cl)cc1 (stereo not given) | -1.92% (inactive) | 
35 | CCCN(CCc1ccccc1)C1CCc2c(O)cccc2C1 (stereo not given) | -10.4% (inactive) | 
36 | CC(O)C(O)[C@H]1CNc2nc(N)[nH]c(=O)c2N1 (stereo not given in full) | -1.93% (inactive) | 
37 | Nc1ncnc2c1nc(Sc1ccc(Cl)cc1)n2[C@H]1OC2COP(=O)(O)O[C@@H]2C1O (stereo not given in full) | 1.05% (inactive) | 
38 | CN(C)CCCc1cc(C(=O)Nc2ccc(-c3ccncc3)cc2)ccc1O | -8.02% (inactive) | 
39 | COc1cc(N)c(Cl)cc1C(=O)OCCN1CCCCC1 | -3.25% (inactive) | 
40 | CCCCOC(=O)NS(=O)(=O)c1sc(CC(C)C)cc1-c1ccc(Cn2c(CC)nc3c(C)cc(C)nc32)cc1 | -23.4% (inactive) | 
